What all share (test): NCI-60 one-dose screen, 48 h (100 = growth as untreated, 0 = no growth, -100 = all killed)
Holding throughout (conditions): 10 µM unless noted

The test system of assay [1] is HCT-15 colon.
The subject of assay [2] is HT29 colon.
Assay [3] deals with SNB-75 CNS.
For assay [4], the system named is SNB-19 CNS.
The test system of assay [5] is U251 CNS.
Assay [6] has as its system PC-3 prostate.
In assay [7] the test system is SK-MEL-5 melanoma.
Assay [8] has as its system UACC-62 melanoma.
Assay [9] concerns LOX IMVI melanoma.
The test system of assay [10] is SK-MEL-28 melanoma.

Compounds without any hit were thinned out: in the full panel of roughly 83,000, 20% have a hit.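 Cell lines were cultured in 96-well plates, exposed to a single compound concentration, and assessed for percent growth 48 hours later.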 A number with no mark means an inactive call. Active and inactive are the calls of the source. Rule for the calls: active = growth percent below 10; inactive = the rest.

Regarding `O=C(NC(Cc1cn(Cc2ccccc2)cn1)C(=O)O)OCC1c2ccccc2-c2ccccc21` (centres undefined), the growth is 104% in assay [1]; 98.1% in assay [2]; 92.3% in [3]; 109% in assay [4]; 101% in assay [5]; 100% in assay [6]. Besides, the growth in assay [7] was 103%; in assay [8] it was 112%; in [9], 97.8%; in assay [10], 104%.
In the case of `Cc1ccc(Nc2c(C(N)=O)cnc3ccc(S(=O)(=O)Nc4cc(C)on4)cc23)cc1`, the growth was 108% in assay [1]; 98.3% in [2]; 81% in assay [3]; 94.7% in [4]; 95.6% in assay [5]; 86.5% in assay [6]. Further, the growth in [7] is 99%; in assay [8], 91.8%; in assay [9], 95.8%; in [10], 101%.
`O=C1NC(c2ccc(Cl)c(Cl)c2)=C/C1=C\c1ccccc1`: the growth is 69% in assay [1]; 87.7% in assay [2]; 63.1% in assay [3]; 80% in [4]; 46.1% in [5]; 79.2% in [6]. Moreover, the growth is 97.3% in assay [7], 86.7% in [8] and 104% in [10].
For `NC(Cc1ccc(O)cc1)C(=O)N/N=C/c1ccccc1O` (centres undefined), the growth in [1] is 96.8%; in [2], 101%; in assay [3], 92.7%; in assay [4], 110%; in [5] it was 96.9%; in assay [6], 89.3%. In addition, the growth in [7] was 103%; in [8], 113%; in assay [9] it was 92.6%; in assay [10], 106%.
Turning to `Cc1ccc(-c2ccc(Nc3ccccc3)nn2)cc1S(N)(=O)=O`, the growth was 65.9% in [1]; 70.9% in [2]; 87.1% in [3]; 106% in [4]; 93.7% in assay [5]; 93.8% in [6]. The growth is 89.3% in assay [7], 89% in [8], 73.7% in [9] and 89.1% in assay [10].
As to `COc1ccc(/C(=C\c2ccc3c(c2)OCO3)C(=O)Nc2nc3ccccc3s2)cc1OC`, the growth was 90.1% in assay [1]; 90.3% in assay [2]; 94.3% in assay [3]; 101% in assay [4]; 97.9% in [5]; 92.1% in assay [6]. Moreover, the growth was 101% in [7], 97.8% in assay [8], 102% in assay [9] and 106% in assay [10].
Regarding `Cc1nnc2nc(N)[nH]n2c1=O`, the growth in assay [1] is 99.4%; in assay [2] it was 104%; in assay [3], 93.7%; in assay [4] it was 117%; in assay [5], 99%; in [6] it was 98%. For the same compound, the growth in [7] is 106%; in [8] it was 115%; in [9], 94.7%; in assay [10] it was 109%.
In the case of `CC(C)(C)c1ccc(OP(=S)(N/N=C/c2ccccc2O)Oc2ccc(C(C)(C)C)cc2)cc1`, the growth in assay [1] was 69.9%; in assay [2], 69.2%; in assay [3], 66.1%; in assay [4], 81%; in assay [5] it was 50.4%; in [6], 30.1%. Also, the growth is 73.5% in assay [7], 76.5% in [8], 67.6% in assay [9] and 83.3% in assay [10].
For `COc1ccc(C(=O)c2cc(OC)c(OC)c(OC)c2)cc1/C=C/C(=O)c1cc(OC)c(OC)c(OC)c1`, the growth is 64.7% in assay [1]; 82.7% in [2]; 65.4% in assay [3]; 92.7% in assay [4]; 86.4% in assay [5]; 86.5% in assay [6]. Besides, the growth in [7] is 86.6%; in assay [8], 70.6%; in [9] it was 79%; in assay [10], 91.3%.
In the case of `O=C1c2ccccc2C(=Cc2ccccc2)c2ccccc21`, the growth was 7.88% (active) in assay [1]; 0.453% (active) in assay [2]; -40.9% (active) in assay [3]; 24.8% in [4]; 6.21% (active) in [5]; 31.8% in assay [6]. The growth in assay [7] was 13.7%; in [8] it was 23.9%; in assay [9], 4.62% (active); in assay [10] it was 18.3%.
In the case of `O=C1C=C(C(O)c2ccc(O)cc2)C(=O)c2ccccc21` (centres undefined), the growth was 94.9% in assay [1]; 115% in assay [2]; 102% in [3]; 110% in assay [4]; 95.1% in assay [5]; 99.5% in assay [6]. For the same compound, the growth in assay [7] is 96.5%; in assay [8], 101%; in assay [9], 83.7%; in [10], 120%.
`COC(=O)[C@@H]1[C@H]2C[C@H]3c4[nH]c5cc(OC)ccc5c4CCN3C[C@@H]2C[C@H](OC(=O)/C=C/c2ccnc(OC)c2)[C@H]1OC`: the growth in assay [1] was 71.1%; in assay [2], 75.6%; in assay [3], 53.5%; in assay [4] it was 86.7%; in assay [5] it was 78%; in [6], 76%. Moreover, the growth in [7] is 94.8%; in assay [8] it was 86.7%; in [9], 86.5%; in [10] it was 99.2%.
Turning to `Cc1cc(Cl)c2c(N(C)C)cccc2n1`, the growth was 94.1% in assay [1]; 78% in [2]; 93.6% in [3]; 105% in assay [4]; 105% in assay [5]; 119% in [6]. Also, the growth is 101% in assay [7], 105% in assay [8], 84.1% in [9] and 113% in assay [10].
`C/C(=N\Nc1cc(C)c2ccccc2n1)c1ccccn1`: the growth is 21% in [1]; -90.8% (active) in assay [2]; 31.5% in assay [3]; 19.9% in assay [4]; -86.5% (active) in assay [5]; 15.9% in assay [6]. The growth in assay [7] was -72.1% (active); in assay [8], -52% (active); in assay [9] it was -78.5% (active); in assay [10], -93.7% (active).
`COc1cc2[nH]c(C(=O)c3cc(OC)c(OC)c(OC)c3)c(N)c2cc1C#CCO`: the growth in assay [1] is 19.6%; in assay [2] it was 1.02% (active); in [3] it was 8.88% (active); in assay [4], 26.3%; in assay [5], 22.8%; in [6] it was 10.6%. In addition, the growth in assay [7] is -0.319% (active); in assay [8] it was 31.2%; in [9], 39.4%; in assay [10], 14.3%.
Take `Cc1ccc(-c2nc3ccc(Cl)cc3c(=O)n2N2C(=O)CSC2c2ccccc2Cl)cc1` (centres undefined): the growth in assay [1] is 86.9%; in [2] it was 83.7%; in assay [3] it was 36.1%; in [4] it was 75.2%; in assay [5], 22.3%; in [6], 70.6%. Further, the growth in [7] is 94%; in [8], 77.3%; in assay [9], 89.1%; in [10], 98.6%.
In the case of `Oc1cc(/C=C/c2nc(N3CCOCC3)c3cc(Cl)c(Cl)cc3n2)cc(O)c1O`, the growth in [1] was 98.9%; in assay [2], 120%; in assay [3] it was 91.5%; in assay [4], 102%; in assay [5], 102%; in assay [6], 101%. The growth in [7] is 90%; in assay [8], 98.8%; in [9], 106%; in [10], 109%.
For `Cc1cc(C=O)c(C)c2c1[nH]c1ccccc12`, the growth in assay [1] was 99.8%; in assay [2], 93.2%; in [3], 78.7%; in assay [4] it was 94.6%; in assay [5], 94.1%; in assay [6] it was 92.5%. Further, the growth was 112% in assay [7], 57.3% in assay [8], 81.5% in assay [9] and 110% in [10].
With `NS(=O)(=O)c1ccc(CCNC(=O)/C=C/c2ccc(Cl)cc2)cc1`, the growth was 98.5% in assay [1]; 95.7% in [2]; 85.2% in [3]; 99% in [4]; 97.8% in assay [5]; 87.1% in [6]. The growth in assay [7] was 105%; in assay [8], 104%; in assay [9], 99.1%; in assay [10], 104%.
As for `C#Cc1cc2c(N)c(C(=O)c3cc(OC)c(OC)c(OC)c3)[nH]c2cc1OC`, the growth in [1] was 32.2%; in assay [2], 6.27% (active); in assay [3], -8.14% (active); in [4], 43.7%; in assay [5], 34%; in [6], 16.3%. Also, the growth in assay [7] was 19.9%; in [8] it was 34.7%; in assay [9] it was 46.1%; in [10] it was 40.3%.
Consider `CN1CCN(c2nc(-c3cccc4ccccc34)nc3sc4c(c23)CCCCCC4)CC1`, for which the growth in [1] was 91.8%; in assay [2] it was 71.2%; in [3], 49.1%; in assay [4], 91.5%; in assay [5], 66.4%; in assay [6], 56.7%. For the same compound, the growth was 85.3% in [7], 87.6% in [8], 95.1% in assay [9] and 98.1% in assay [10].
Regarding `Cc1cc(Nc2ccc(F)cc2)nc(N2CCN(c3ccnc4cc(Cl)ccc34)CC2)n1`, the growth was 9.8% (active) in [1]; 1.42% (active) in assay [2]; 14.6% in [3]; 43.9% in [4]; 26.4% in [5]; 11.1% in assay [6]. The growth in assay [7] is 14.1%; in assay [8] it was 21.5%; in [9], 13.1%; in assay [10], 16.7%.
In the case of `Cc1nn2c(-c3nc4cc(Cl)c(Cl)cc4[nH]3)c(-c3ccc(F)cc3)nc2s1`, the growth was 76.8% in assay [1]; 20% in [2]; -43.7% (active) in [3]; 25.7% in assay [4]; 10.6% in assay [5]; 24.6% in [6]. The growth was 31.9% in [7], 15.9% in assay [8], 19.5% in assay [9] and 22.9% in assay [10].
For `NC(=O)[C@@H]1CC2CCC1C2` (some centres undefined), the growth is 98.2% in assay [1]; 117% in assay [2]; 85.1% in [3]; 111% in [4]; 96.3% in assay [5]; 91% in [6]. The growth was 109% in [7], 110% in assay [8], 106% in [9] and 109% in [10].
As to `CC(C)=CCC/C(C)=C/CC/C(C)=C/CSC[C@H](NC(=O)CCCCCN1CCN(C)CC1)C(=O)NC1CCCCCC1`, the growth in [1] is 0.0874% (active); in assay [2], -48.3% (active); in assay [3], 73.8%; in assay [4], 81%; in [5] it was 33.2%; in assay [6], 51.9%. For the same compound, the growth in [7] was 79.9%; in assay [8], 3.45% (active); in assay [9], 25.3%; in assay [10], -56% (active).
With `Nc1c(C(=O)Nc2cccc(Cl)c2)sc2ncc(Cl)cc12`, the growth in assay [1] is 80.7%; in assay [2] it was 90.3%; in [3] it was 59.6%; in [4] it was 105%; in [5], 10.6%; in [6] it was 95.7%. The growth in [7] is 94.3%; in [8] it was 95.5%; in [9], 44.8%; in assay [10], 91.7%.
As for `Cc1[c-]onc1C.Cc1[c-]onc1C.[Ag].[Ag].[NH-]S(=O)(=O)c1ccc(N=Nc2cc(N=Nc3ccc(S([NH-])(=O)=O)cc3)c3c(NC(=O)C(Cl)Cl)cccc3c2OC(=O)C(Cl)Cl)cc1`, the growth in assay [1] is 84.1%; in [2], 78.3%; in assay [3], 44.8%; in [4] it was 86.6%; in [5], 82.7%; in [6], 47.1%. The growth was 24.2% in assay [7], 85.9% in assay [8], 81.4% in [9] and 86.4% in assay [10].

These data come from PubChem BioAssay (NCI).
